Laboratory results from the supplement of paper PMC10849652.
Of roughly 8,800 targets only a part is listed; those with a hit were picked by preference. About 0.5% of all pairs of compound and target were hits.

Columns and labels:
Experiment in all cases: log2 fold change, soluble protein after heating vs DMSO (PISA); higher = thermal stabilisation; K562 lysate, 10 uM; active = over 0.2 and 3.5 SD of the protein, either way, in both replicates (recomputed)
[1] = compound: CN1CC[C@H](c2c(O)cc(O)c3c(=O)cc(-c4ccccc4Cl)oc23)[C@H](O)C1 [alvocidib]
Method in brief: (§1)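 Following dounce homogenisation of K562 pellets in PBS pH 7.4 with 1 mM MgCl2, crude extract at 1 mg/mL protein was incubated for 30 min with 10 μM compound. Aliquots were then heated for 3 min over 48°C-58°C and pooled, NP-40 was added to 0.5% at 4°C, and soluble protein was recovered as the supernatant at 21,000xg for 90 min. Channel-sum-equalised TMTpro 16plex LC-MS/MS quantified this protein. Each value, from duplicates, is a log-two fold change in thermal stability relative to solvent controls.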

[2] = compound: CN1CCc2c(c3ccccc3n2Cc2ccc(C(=O)NO)cc2)C1 [Tubastatin A]
Method in brief: as §1

[3] = compound: CNC(=O)C1=CC=CC=C1NC2=NC(=NC=C2Cl)NC3=C(C=C(C=C3)N4CCOCC4)OC
Method in brief: as §1

[4] = compound: CNC(=O)c1ccc(Nc2ncc(C(F)(F)F)c(NCc3nccnc3N(C)S(C)(=O)=O)n2)cc1 [defactinib]
Method in brief: as §1

[5] = compound: CNc1nc(-c2ccc3c(N)n[nH]c3c2)cc(N2C[C@@H](C(=O)NC3CCCCC3)CC[C@H]2C)n1
Method in brief: as §1

[6] = compound: COC(=O)N[C@@H](C)CNc1nccc(-c2cn(C(C)C)nc2-c2cc(Cl)cc(NS(C)(=O)=O)c2F)n1 [encorafenib]
Method in brief: as §1

[7] = compound: COC(=O)[C@H](CCSC)NC(=O)C1=C(C=C(C=C1)NC[C@H](CS)N)C2=CC=CC=C2
Method in brief: as §1

[8] = compound: COc1cc(Nc2ncc3c(n2)-c2ccc(Cl)cc2C(c2c(F)cccc2OC)=NC3)ccc1C(=O)O [alisertib]
Method in brief: as §1

[9] = compound: COc1cc2nc(-c3cc(F)ccc3O)nc(N[C@@H]3CNC[C@H]3C(C)(C)O)c2cc1OC
Method in brief: as §1

[10] = compound: COc1cc2ncnc(Nc3ccc(F)c(Cl)c3)c2cc1OCCCN1CCOCC1 [gefitinib]
Method in brief: as §1

[11] = compound: CS(=O)(=O)CCNCc1ccc(-c2ccc3ncnc(Nc4ccc(OCc5cccc(F)c5)c(Cl)c4)c3c2)o1 [lapatinib]
Method in brief: as §1

[12] = compound: CS(=O)(=O)N1CCN(Cc2cc3nc(-c4cccc5[nH]ncc45)nc(N4CCOCC4)c3s2)CC1 [pictilisib]
Method in brief: as §1

[13] = compound: C[C@@H](Oc1cc(-c2cnn(C3CCNCC3)c2)cnc1N)c1c(Cl)ccc(F)c1Cl [crizotinib]
Method in brief: as §1

[14] = compound: C[C@H](C1=CC=C(C=C1)C(=O)NC2=C3C=CNC3=NC=C2)N
Method in brief: as §1

[15] = compound: C[C@H](Nc1ncnc2nc[nH]c12)c1cc2cccc(Cl)c2c(=O)n1-c1ccccc1 [duvelisib]
Method in brief: as §1

[16] = compound: Cc1cc(Nc2cc(CN3CCOCC3)c3nc(C)c(Cc4ccc(Cl)cc4F)n3n2)n[nH]1 [gandotinib]
Method in brief: as §1

[17] = compound: Cc1cc(Nc2cc(N3CCN(C)CC3)nc(Sc3ccc(NC(=O)C4CC4)cc3)n2)n[nH]1 [tozasertib]
Method in brief: as §1

[18] = compound: Cc1ccc(-n2nc(C(C)(C)C)cc2NC(=O)Nc2ccc(OCCN3CCOCC3)c3ccccc23)cc1 [doramapimod]
Method in brief: as §1

[19] = compound: Cc1ccc(NC(=O)c2ccc(CN3CC[C@H](N(C)C)C3)c(C(F)(F)F)c2)cc1Nc1nccc(-c2cncnc2)n1 [bafetinib]
Method in brief: as §1

[20] = compound: Cc1cccc(CC(=O)N2CCc3c2ccc(-c2cn(C)c4ncnc(N)c24)c3F)n1
Method in brief: as §1

Measured: log2 fold change

PRIM1 (UniProt P49642)
inactive: [1] 0 | [2] -0.11 | [3] 0.023 | [4] -0.012 | [5] 0.033 | [6] 0.052 | [7] 0.041 | [8] -0.054 | [9] -0.019 | [10] -0.008 | [11] -0.02 | [12] 0.023 | [13] -0.064 | [14] 0.024 | [15] 0.004 | [16] -0.099 | [17] 0.027 | [18] -0.022 | [19] -0.077 | [20] 0.007

PWP2 (UniProt Q15269)
UniProt Q15269, sequence (Q15269 whole entry, looked up): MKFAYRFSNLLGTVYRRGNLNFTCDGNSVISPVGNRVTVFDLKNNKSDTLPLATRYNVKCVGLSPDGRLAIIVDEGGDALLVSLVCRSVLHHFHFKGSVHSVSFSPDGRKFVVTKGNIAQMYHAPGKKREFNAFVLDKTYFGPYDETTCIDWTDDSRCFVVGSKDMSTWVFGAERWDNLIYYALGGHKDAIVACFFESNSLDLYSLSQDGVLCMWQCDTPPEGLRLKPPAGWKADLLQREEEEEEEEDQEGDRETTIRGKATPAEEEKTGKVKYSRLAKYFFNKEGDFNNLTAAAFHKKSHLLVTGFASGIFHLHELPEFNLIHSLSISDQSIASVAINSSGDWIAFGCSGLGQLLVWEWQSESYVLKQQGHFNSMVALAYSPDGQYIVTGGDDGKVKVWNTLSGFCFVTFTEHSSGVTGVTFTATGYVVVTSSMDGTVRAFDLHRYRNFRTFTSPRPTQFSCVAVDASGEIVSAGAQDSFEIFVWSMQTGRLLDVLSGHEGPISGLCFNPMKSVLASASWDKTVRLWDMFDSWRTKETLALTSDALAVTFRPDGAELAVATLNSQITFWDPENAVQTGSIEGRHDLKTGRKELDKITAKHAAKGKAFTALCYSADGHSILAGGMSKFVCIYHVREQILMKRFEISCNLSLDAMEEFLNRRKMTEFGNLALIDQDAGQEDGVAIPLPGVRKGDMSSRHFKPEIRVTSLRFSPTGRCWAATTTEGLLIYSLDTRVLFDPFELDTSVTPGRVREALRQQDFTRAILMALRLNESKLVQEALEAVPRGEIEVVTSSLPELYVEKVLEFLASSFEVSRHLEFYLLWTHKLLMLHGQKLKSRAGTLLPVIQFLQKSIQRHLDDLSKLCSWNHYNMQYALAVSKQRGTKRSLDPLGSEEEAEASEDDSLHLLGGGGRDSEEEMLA
inactive: [1] -0.014 | [2] -0.073 | [3] 0.027 | [4] 0.042 | [5] 0.061 | [6] 0.035 | [7] -0.033 | [8] 0.004 | [9] -0.007 | [10] -0.057 | [11] -0.017 | [12] -0.012 | [13] 0.001 | [14] -0.016 | [15] 0.005 | [16] -0.075 | [17] -0.013 | [18] -0.017 | [19] -0.023 | [20] 0.029

PHOSPHO2 (UniProt Q8TCD6)
inactive: [1] 0.053 | [2] -0.042 | [3] -0.026 | [4] -0.008 | [5] -0.008 | [6] -0.02 | [8] -0.013 | [9] -0.008 | [10] 0.016 | [11] -0.043 | [12] 0.015 | [13] -0.001 | [14] -0.063 | [15] -0.044 | [16] -0.009 | [17] -0.184 | [18] -0.045 | [19] -0.024 | [20] -0.002
active: [7] 0.356

PRPF38A (UniProt Q8NAV1)
UniProt Q8NAV1, sequence (Q8NAV1 whole entry, looked up): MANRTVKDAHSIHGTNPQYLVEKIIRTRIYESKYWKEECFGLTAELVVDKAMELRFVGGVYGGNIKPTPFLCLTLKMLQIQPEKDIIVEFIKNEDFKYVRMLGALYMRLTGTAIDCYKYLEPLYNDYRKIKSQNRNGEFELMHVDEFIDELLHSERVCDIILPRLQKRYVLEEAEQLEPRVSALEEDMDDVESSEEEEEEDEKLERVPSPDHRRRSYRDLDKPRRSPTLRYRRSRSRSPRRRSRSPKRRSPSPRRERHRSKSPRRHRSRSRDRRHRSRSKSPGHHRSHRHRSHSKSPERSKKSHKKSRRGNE
active: [14] -0.399
inactive: [1] -0.178 | [2] -0.068 | [3] -0.147 | [4] 0.013 | [5] -0.004 | [6] 0.115 | [7] -0.009 | [8] -0.044 | [9] 0.013 | [10] -0.017 | [11] -0.001 | [12] 0.039 | [13] -0.248 | [15] 0.03 | [16] 0.024 | [17] -0.034 | [18] 0.012 | [19] -0.055 | [20] 0.121

POLD1 (UniProt P28340)
UniProt P28340, sequence (P28340 whole entry, looked up): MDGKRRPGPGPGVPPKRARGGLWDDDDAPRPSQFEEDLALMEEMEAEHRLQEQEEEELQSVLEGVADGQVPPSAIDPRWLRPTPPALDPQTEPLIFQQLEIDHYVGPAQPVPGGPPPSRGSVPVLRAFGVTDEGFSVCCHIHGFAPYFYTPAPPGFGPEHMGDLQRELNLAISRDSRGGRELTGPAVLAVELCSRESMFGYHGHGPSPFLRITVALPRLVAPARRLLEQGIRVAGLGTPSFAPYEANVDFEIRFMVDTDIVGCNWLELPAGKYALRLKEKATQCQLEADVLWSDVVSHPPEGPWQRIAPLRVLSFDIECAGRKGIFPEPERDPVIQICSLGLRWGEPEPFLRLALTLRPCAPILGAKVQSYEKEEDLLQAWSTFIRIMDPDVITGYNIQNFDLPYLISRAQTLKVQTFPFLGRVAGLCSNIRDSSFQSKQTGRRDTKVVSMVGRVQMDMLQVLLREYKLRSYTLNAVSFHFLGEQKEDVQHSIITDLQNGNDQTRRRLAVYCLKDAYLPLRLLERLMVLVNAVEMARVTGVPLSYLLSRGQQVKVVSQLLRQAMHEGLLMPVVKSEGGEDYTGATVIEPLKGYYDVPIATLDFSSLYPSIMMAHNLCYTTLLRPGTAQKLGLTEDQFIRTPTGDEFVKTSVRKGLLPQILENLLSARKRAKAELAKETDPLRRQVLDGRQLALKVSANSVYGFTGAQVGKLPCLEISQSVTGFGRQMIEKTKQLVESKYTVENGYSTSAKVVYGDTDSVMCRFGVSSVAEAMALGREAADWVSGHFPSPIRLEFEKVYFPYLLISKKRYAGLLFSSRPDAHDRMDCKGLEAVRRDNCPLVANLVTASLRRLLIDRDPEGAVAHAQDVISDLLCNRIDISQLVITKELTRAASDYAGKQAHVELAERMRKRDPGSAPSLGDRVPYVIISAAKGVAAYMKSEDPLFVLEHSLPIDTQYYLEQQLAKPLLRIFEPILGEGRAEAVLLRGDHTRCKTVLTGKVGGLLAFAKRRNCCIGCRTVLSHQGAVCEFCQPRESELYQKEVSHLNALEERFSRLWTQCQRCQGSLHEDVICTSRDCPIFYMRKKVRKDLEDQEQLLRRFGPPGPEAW
inactive: [1] 0.012 | [2] -0.075 | [3] 0.035 | [4] 0.027 | [5] 0.011 | [6] 0.008 | [7] 0.074 | [8] 0.007 | [9] 0.007 | [10] -0.036 | [11] -0.014 | [12] -0.021 | [13] -0.022 | [14] 0.013 | [15] -0.019 | [16] -0.061 | [17] 0.003 | [18] 0.02 | [19] -0.022 | [20] 0.017

PFKFB2 (UniProt O60825)
UniProt O60825, sequence (O60825 whole entry, looked up): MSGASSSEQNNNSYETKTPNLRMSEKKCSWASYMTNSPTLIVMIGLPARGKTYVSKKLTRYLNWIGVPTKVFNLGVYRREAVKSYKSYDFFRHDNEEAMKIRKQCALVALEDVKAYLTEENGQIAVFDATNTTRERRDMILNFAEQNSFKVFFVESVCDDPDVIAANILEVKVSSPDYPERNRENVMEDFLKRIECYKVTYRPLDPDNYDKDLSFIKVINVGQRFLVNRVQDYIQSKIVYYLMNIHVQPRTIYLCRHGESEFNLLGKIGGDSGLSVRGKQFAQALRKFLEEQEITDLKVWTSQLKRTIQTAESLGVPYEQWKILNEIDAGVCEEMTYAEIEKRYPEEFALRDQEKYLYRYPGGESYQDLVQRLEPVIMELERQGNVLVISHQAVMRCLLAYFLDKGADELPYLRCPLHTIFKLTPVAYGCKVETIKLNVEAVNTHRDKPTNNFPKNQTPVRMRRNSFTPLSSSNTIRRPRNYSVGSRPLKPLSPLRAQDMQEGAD
inactive: [1] 0.017 | [2] -0.045 | [3] 0.03 | [4] -0.02 | [5] -0.035 | [6] 0.015 | [7] -0.124 | [8] 0.014 | [9] 0.006 | [10] 0.014 | [11] 0.006 | [12] 0.001 | [13] 0.017 | [14] -0.016 | [15] -0.015 | [16] -0.035 | [17] 0.038 | [18] -0.018 | [19] -0.07 | [20] 0.01

PLEKHO2 (UniProt Q8TD55)
UniProt Q8TD55, sequence (Q8TD55 whole entry, looked up): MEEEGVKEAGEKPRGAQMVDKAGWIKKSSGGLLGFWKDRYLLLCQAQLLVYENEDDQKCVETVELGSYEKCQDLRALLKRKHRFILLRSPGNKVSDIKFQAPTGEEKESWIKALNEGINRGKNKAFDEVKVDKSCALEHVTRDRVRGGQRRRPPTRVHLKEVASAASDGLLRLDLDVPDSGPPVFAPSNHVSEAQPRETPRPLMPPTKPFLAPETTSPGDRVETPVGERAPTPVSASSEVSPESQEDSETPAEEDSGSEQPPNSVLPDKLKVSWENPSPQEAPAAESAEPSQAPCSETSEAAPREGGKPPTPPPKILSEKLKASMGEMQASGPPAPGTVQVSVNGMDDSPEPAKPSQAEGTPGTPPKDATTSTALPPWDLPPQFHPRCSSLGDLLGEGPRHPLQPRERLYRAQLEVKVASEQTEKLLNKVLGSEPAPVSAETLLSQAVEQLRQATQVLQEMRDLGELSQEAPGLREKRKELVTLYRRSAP
inactive: [1] -0.067 | [2] -0.228 | [3] 0.281 | [4] -0.001 | [5] -0.106 | [6] 0.007 | [7] 0.054 | [8] -0.004 | [9] 0 | [10] 0.043 | [11] 0.045 | [12] 0.184 | [13] 0.057 | [14] 0.039 | [15] 0.062 | [16] -0.018 | [17] -0.137 | [18] 0.005 | [19] -0.193 | [20] 0.07

PYURF (UniProt Q96I23)
UniProt Q96I23, sequence (Q96I23 whole entry, looked up): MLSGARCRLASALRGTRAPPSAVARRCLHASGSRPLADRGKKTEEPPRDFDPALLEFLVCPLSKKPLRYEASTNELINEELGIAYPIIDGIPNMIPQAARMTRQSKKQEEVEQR
inactive: [1] 0.077 | [2] 0.041 | [3] 0.073 | [4] 0.181 | [5] 0.019 | [6] 0.113 | [7] 0.027 | [8] 0.007 | [9] -0.007 | [10] -0.038 | [11] 0.036 | [12] -0.066 | [13] 0.016 | [14] 0.01 | [15] 0.087 | [16] -0.015 | [17] -0.048 | [18] 0.011 | [19] 0.091 | [20] 0.015

PKN1 isoform 2 (UniProt Q16512)
inactive: [1] -0.036 | [2] -0.056 | [3] -0.001 | [4] -0.079 | [5] -0.003 | [6] 0.075 | [7] 0.116 | [8] -0.009 | [9] -0.1 | [10] -0.005 | [11] 0.038 | [12] -0.005 | [13] -0.032 | [14] 0.095 | [15] -0.014 | [16] -0.233 | [17] -0.005 | [18] 0.108 | [19] -0.069 | [20] 0.04

PPT2 isoform 3 (UniProt Q9UMR5)
inactive: [1] -0.051 | [2] 0.014 | [3] -0.005 | [4] -0.067 | [5] 0 | [6] -0.014 | [7] 0.059 | [8] 0.013 | [9] 0.015 | [10] 0.031 | [11] -0.053 | [12] -0.032 | [13] 0.035 | [14] 0.058 | [15] 0.06 | [16] 0.016 | [17] 0.004 | [18] 0 | [19] 0.005 | [20] -0.05

PIP4K2B (UniProt P78356)
UniProt P78356, sequence (P78356 whole entry, looked up): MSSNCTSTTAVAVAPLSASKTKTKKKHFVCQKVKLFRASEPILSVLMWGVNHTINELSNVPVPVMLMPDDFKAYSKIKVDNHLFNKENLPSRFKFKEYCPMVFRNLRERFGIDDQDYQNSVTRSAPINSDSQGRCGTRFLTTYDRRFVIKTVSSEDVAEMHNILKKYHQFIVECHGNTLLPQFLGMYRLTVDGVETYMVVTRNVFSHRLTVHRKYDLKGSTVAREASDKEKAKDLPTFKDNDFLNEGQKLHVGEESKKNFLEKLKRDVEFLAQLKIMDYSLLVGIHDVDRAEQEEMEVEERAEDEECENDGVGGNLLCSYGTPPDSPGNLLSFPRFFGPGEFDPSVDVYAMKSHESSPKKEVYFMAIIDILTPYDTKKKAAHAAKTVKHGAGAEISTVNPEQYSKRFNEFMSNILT
active: [1] 0.223
inactive: [2] 0.008 | [3] -0.014 | [4] 0.031 | [5] -0.065 | [6] 0.062 | [7] -0.093 | [8] -0.036 | [9] -0.028 | [10] 0.013 | [11] 0.033 | [12] 0.044 | [13] -0.019 | [14] 0.01 | [15] 0.006 | [16] 0.029 | [17] -0.029 | [18] -0.001 | [19] 0.164 | [20] -0.067

PCBP2 isoform 8 (UniProt Q15366)
UniProt Q15366, sequence (Q15366 whole entry, looked up): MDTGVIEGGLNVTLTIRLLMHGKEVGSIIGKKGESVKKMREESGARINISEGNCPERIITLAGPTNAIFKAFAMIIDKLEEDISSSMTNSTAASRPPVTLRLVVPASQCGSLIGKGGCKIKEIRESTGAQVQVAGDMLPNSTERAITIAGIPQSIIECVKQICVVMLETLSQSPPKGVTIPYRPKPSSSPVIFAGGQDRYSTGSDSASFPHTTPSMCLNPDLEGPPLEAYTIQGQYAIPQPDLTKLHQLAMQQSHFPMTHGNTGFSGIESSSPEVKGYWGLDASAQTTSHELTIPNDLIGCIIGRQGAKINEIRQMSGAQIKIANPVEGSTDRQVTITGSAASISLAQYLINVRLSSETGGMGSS
inactive: [1] -0.01 | [2] -0.133 | [3] 0.022 | [4] 0 | [5] 0.079 | [6] 0.053 | [7] 0.108 | [8] -0.013 | [9] -0.085 | [10] -0.122 | [11] 0.022 | [12] -0.013 | [13] 0.001 | [14] 0.013 | [15] 0.04 | [16] 0.029 | [17] -0.026 | [18] -0.092 | [19] 0.082 | [20] 0.036

PHLDB1 (UniProt Q86UU1)
inactive: [1] -0.067 | [2] -0.1 | [3] -0.031 | [4] 0.023 | [5] 0.049 | [6] -0.041 | [7] -0.05 | [8] 0.009 | [9] -0.037 | [10] 0.017 | [11] -0.052 | [12] 0.034 | [13] -0.154 | [14] -0.06 | [15] -0.028 | [16] 0.073 | [17] -0.047 | [18] 0.076 | [19] -0.112 | [20] 0.031

PRMT5 (UniProt O14744)
UniProt O14744, sequence (O14744 whole entry, looked up): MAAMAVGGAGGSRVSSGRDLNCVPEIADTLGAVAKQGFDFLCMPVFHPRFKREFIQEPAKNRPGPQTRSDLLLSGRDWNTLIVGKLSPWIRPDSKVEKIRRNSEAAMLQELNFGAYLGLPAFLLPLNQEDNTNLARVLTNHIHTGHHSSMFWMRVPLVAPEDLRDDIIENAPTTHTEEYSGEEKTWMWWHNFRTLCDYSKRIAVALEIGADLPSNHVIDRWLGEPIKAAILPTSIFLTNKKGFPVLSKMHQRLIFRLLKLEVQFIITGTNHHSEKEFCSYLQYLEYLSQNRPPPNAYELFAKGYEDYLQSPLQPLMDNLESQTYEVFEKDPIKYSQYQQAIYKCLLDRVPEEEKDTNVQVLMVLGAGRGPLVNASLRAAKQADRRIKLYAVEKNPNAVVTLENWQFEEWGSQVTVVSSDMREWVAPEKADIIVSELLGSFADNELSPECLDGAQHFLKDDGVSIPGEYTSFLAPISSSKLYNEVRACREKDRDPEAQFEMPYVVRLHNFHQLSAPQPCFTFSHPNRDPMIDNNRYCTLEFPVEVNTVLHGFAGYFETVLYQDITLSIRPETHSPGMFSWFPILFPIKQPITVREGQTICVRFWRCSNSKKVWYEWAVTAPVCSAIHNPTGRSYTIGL
active: [1] 0.318
inactive: [2] -0.009 | [3] 0.008 | [4] -0.019 | [5] 0.013 | [6] -0.015 | [7] -0.099 | [8] 0 | [9] 0.011 | [10] -0.023 | [11] -0.029 | [12] -0.012 | [13] 0 | [14] -0.02 | [15] 0.158 | [16] 0.011 | [17] 0.017 | [18] -0.004 | [19] -0.021 | [20] -0.008

PIK3C3 (UniProt Q8NEB9)
inactive: [1] -0.081 | [2] 0.02 | [3] -0.019 | [4] -0.004 | [5] -0.046 | [6] -0.016 | [7] 0.015 | [8] 0.012 | [9] 0.048 | [10] -0.037 | [11] -0.066 | [12] 0.041 | [13] -0.009 | [14] -0.137 | [15] 0.107 | [17] -0.042 | [18] -0.005 | [19] -0.013 | [20] 0.133
active: [16] 0.272

PRPF6 (UniProt O94906)
active: [7] 0.22
inactive: [1] 0.006 | [2] -0.096 | [3] 0.01 | [4] 0.025 | [5] -0.011 | [6] 0.024 | [8] 0.008 | [9] 0.009 | [10] -0.016 | [11] -0.008 | [12] 0.009 | [13] -0.06 | [14] -0.023 | [15] -0.023 | [16] -0.08 | [17] 0.023 | [18] 0.064 | [19] -0.056 | [20] 0.031
